Source: PubChem BioAssay (The Scripps Research Institute Molecular Screening Center)
PAFAH2 inh: inhibitors of human PAFAH2; recombinant PAFAH2, FP-rhodamine activity probe, fluorescence polarization; inhibition, % at 3.39 µM; actives 0.99% (n = 340,000); AID 492956; Q99487;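 active = inhibition above the mean over all tested compounds plus 3 SD, cut at about 30% in these data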;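 note: inhibitors block probe labeling of enzyme so polarization drops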
PP1 inh: counter-screen for PP5 inhibitors: inhibitors of human PP1-alpha | purified PP1alpha, OMFP fluorescence | P62136 | inhibition, % at 6.7 µM | actives 0.9% (n = 320,000) | AID 2235;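 active = inhibition above the mean inhibition of all tested compounds plus 3 SD, computed separately for each screening campaign, cut at about 15% in these data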
pPAFAH inh: pPAFAH (human) enzyme inhibition; inhibition, % at 3.39 µM; recombinant pPAFAH, FP-rhodamine probe fluorescence polarization; AID 463082; actives 1.5% (n = 330,000); Q13093;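 active = inhibition above the mean inhibition across the screen plus 3 SD, cut at about 25% in these data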;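 note: inhibitors block binding of the rhodamine activity-based probe so polarization drops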
PAFAH1B2 FP inh: blocks human PAF acetylhydrolase 1b catalytic subunit 2; P68402; recombinant PAFAH1B2, FP-rhodamine activity probe, fluorescence polarization; inhibition, % at 3.39 µM; actives 1.2% (n = 340,000);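 active = inhibition above the mean of all tested compounds plus 3 SD, cut at about 24% in these data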
Target sequence (P68402 whole entry, looked up): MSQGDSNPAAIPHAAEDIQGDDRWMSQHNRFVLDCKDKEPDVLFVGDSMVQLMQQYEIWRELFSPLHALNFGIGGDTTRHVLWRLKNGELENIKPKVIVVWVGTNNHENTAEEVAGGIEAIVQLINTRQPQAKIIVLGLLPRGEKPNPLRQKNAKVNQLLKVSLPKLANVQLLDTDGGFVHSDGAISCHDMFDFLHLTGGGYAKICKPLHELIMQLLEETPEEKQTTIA
PAFAH1B3 inh: PAFAH1B3 (human) inhibition; Q15102; inhibition, % at 3.39 µM; recombinant PAFAH1B3, FP-rhodamine probe, fluorescence polarization; actives 0.28% (n = 340,000);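 active = inhibition above the screen-wide average of all tested compounds plus 3 SD, cut at about 25% in these data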
Target sequence (Q15102 whole entry, looked up): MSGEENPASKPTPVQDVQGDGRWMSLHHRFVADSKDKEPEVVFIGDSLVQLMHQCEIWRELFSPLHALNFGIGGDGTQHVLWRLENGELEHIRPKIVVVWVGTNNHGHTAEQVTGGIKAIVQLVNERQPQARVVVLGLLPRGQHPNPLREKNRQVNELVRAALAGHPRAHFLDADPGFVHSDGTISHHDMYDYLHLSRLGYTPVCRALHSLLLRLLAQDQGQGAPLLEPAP
PP5 primary: PP5 (human) phosphatase inhibition | actives 0.18% (n = 320,000) | purified PP5c, OMFP substrate fluorescence | AID 1987 | inhibition, % at 6.7 µM | P53041;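 active = inhibition above the campaign's mean inhibition across all tested compounds plus 3 SD, cut at about 9.5% in these data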
Of the large screens only hits and unclear results are named; the others gave an inactive call. This is a sample that favours compounds with a hit; in the whole collection about 3.4% have one here.

N=C1S/C(=C\c2ccco2)C(=O)N1c1ccc2c(c1)OCO2	pPAFAH inh 31.1
COc1ccc(OC)c(NC(=O)/C=C/c2ccc(S(=O)(=O)N3CCOCC3)cc2)c1	none (no result: PP1 inh, pPAFAH inh, PP5 primary)
O=C(c1ccccc1)N1CCC(CC2CC(c3cccc(Br)c3)=NO2)(C(=O)NCC2CCCCC2)CC1 (configuration not stated)	pPAFAH inh 26
CCN(CC)c1ccc(C(=O)n2cnc3ccccc32)cc1	pPAFAH inh 30
NC(=O)c1ccc(/C(N)=N/S(=O)(=O)c2cc(C(F)(F)F)cc(C(F)(F)F)c2)cc1	none (no result: PAFAH2 inh, PAFAH1B2 FP inh, PAFAH1B3 inh)
NC(=O)CC(NC(=O)Cc1ccc(Cl)cc1)c1ccc(NCCOc2ccccc2)c([N+](=O)[O-])c1 (configuration not stated)	none
O=C(NCCCc1ccccc1)c1cc(COc2ccc(F)cc2Cl)on1	none
CC(C)CC(NC(=O)/C(=C/c1ccco1)NC(=O)c1ccc(Br)o1)C(=O)O (configuration not stated)	none
Cc1ccc(NC(=O)COC(=O)c2ccc(-n3cccn3)cc2)cc1C	none
CC(NC(=O)COC(=O)C1=COCCO1)C12CC3CC(CC(C3)C1)C2 (configuration not stated)	PAFAH2 inh 51.9, PAFAH1B2 FP inh 24.8
COc1cc(C2C(C#N)=C(N)Oc3c2ccc2ccccc32)ccc1OCC(=O)Nc1ccc(C)cc1 (configuration not stated)	pPAFAH inh 27.9
S=c1ncc2[nH]c(=S)[nH]c2[nH]1	none (no result: PP1 inh, pPAFAH inh, PP5 primary)
CCOC(=O)c1cc(C#N)c(SCC(=O)O)[nH]c1=O	pPAFAH inh 31.8, PAFAH1B3 inh 31.4
CC1=C([N+](=O)[O-])C(c2ccccc2Cl)NC(=O)N1C (configuration not stated)	none
CCCCC1=CC2=C(c3ccco3)C(=O)C(C)(OC(=O)c3ccc(OC)cc3)C(=O)C2=CN1c1ccc(OC)cc1 (configuration not stated)	PP1 inh 15.7
COc1ccc(CC(=O)NC(C)c2ccc(S(N)(=O)=O)cc2)cc1S(=O)(=O)N1CCOCC1 (configuration not stated)	none
CCN(CC)CC(=O)NN(Cc1ccccc1)c1ccccc1	none
CCOC(=O)c1c(NC(=O)CSc2nnc(C)c(=O)[nH]2)sc(C)c1-c1ccc(C)cc1	pPAFAH inh 29.1
COc1ccc(C2CC(c3ccccc3)=NN2C(=O)c2cccs2)cc1 (configuration not stated)	none
O=S(=O)(c1ccc(SCc2ccc(Cl)cc2)nc1)N1CCCC1	PAFAH1B2 FP inh 26
O=C(CSc1ccc(Cl)cc1)Nc1ccccc1N1CCN(C(=O)c2ccc(Cl)cc2)CC1	PP1 inh 15.2
Cc1ccc(C)c(NC(=O)CSc2ccc(S(=O)(=O)N3CCCC3)cn2)c1	none
Cc1ccccc1N=C1Nc2ccccc2N[C@]12C[C@H]1CCC(=O)N3CC[C@@H](C2)[C@@H]13	none (no result: PP1 inh, pPAFAH inh, PP5 primary)
O=C(O)c1ccc(-c2ccc(/C=C3\NC(=O)N(Cc4ccc(Cl)cc4)C3=O)o2)cc1	none (no result: PP1 inh, pPAFAH inh, PP5 primary)
Cc1[nH]n(-c2ccccc2)c(=O)c1C=Nc1cccc2cccnc12	PP1 inh 15.7
COc1ccc(CCNC(=O)c2ccc(CSc3ccccc3)o2)cc1	pPAFAH inh 25
Cc1cc(C)cc(N2C(=O)CC(c3ccccc3)CC2=O)c1	none
CCN(CC)S(=O)(=O)c1ccc(N2CCOCC2)c(NC(=O)Cc2ccccc2F)c1	none
CC(NC(=O)Cn1c(=O)[nH]c2ccsc2c1=O)C12CC3CC(CC(C3)C1)C2 (configuration not stated)	PAFAH1B2 FP inh 28
N#C/C(=N\Nc1ccc(Cl)cc1)C(=O)c1ccsc1	pPAFAH inh 33
O=S(=O)(Nc1cc(S(=O)(=O)N2CCCC2)ccc1O)c1ccc(Cl)s1	none (no result: PP1 inh, pPAFAH inh, PP5 primary)
CC(=O)Nc1ccc(NC(=O)c2ccc(-c3ccc([N+](=O)[O-])cc3)o2)cc1	PP1 inh 16.4
Cc1c(C(=O)NC2CCN(Cc3ccccc3)C2)oc2c(Cl)cccc12 (configuration not stated)	none
COc1ccc(C(=O)NCC(=O)OCC(=O)NC2CCCC2)cc1	none
Cc1ccc(Nc2c([N+](=O)[O-])c(=O)oc3ccccc23)cc1	none
COc1ccccc1NS(=O)(=O)c1cc(-c2cc(C)no2)ccc1OC	none
